Test results as given in PubChem BioAssay (NCI).
The panel holds about 83,000 compounds, 20% with a hit somewhere; the sample as a whole holds those more often.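 96-well plates, one dose, 48 hours. Percent growth reported; active if below 10.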 Calls of active or inactive are those of the source.

Tested on: CAKI-1 renal
Experiment: NCI-60 one-dose screen, 48 h (100 = growth as untreated, 0 = no growth, -100 = all killed)
Conditions: 10 µM unless noted
Description: Growth inhibition of the CAKI-1 human tumor cell line is measured as a screen for anti-cancer activity. Cells are grown in 96 well plates and exposed to the test compound for 48 hours. Compounds are tested at a single concentration, which is 10^-5 M for most compounds. The reported endpoint is percent growth (GI% or GIPRCNT), where numbers from 0 - 100% represent growth inhibition, and numbers from -100% - 0 represent cell death. For example, a value of 40 represents 60% growth inhibition. A value of 0 means no net growth occurred over the course of the experiment. A value of -40 indicates 40% of cells at the beginning of the experiment died by the end of the experiment. A value of -100 means all cells are dead at the end of the experiment.
NCI-60 Human Tumor Cell Lines Screen was performed using the standard one-dose NCI protocol, which is described in more detail at https://dtp.cancer.gov/discovery_development/nci-60/default.htm.
Compounds with GIPRCNT values below 10 were considered active. Activity score was based on GIPRCNT using the following formula: […]
Score is 0 for GIPRCNT values of 100 or above, 50 for GIPRCNT values of 0, and 100 for GIPRCNT values of -100.

| Compound | growth |
| --- | --- |
| C=CC(=O)Nc1cccc(-c2nc(SC)nc(NCCc3ccc(OC)c(OC)c3)c2C#N)c1 | 52.8% (inactive) |
| C=CC(=O)Nc1cccc(-c2nc(SC)nc(NCCN3CCOCC3)c2C#N)c1 | 86.2% (inactive) |
| COc1cc(-c2nc3ccccc3[nH]2)ccc1OCC(=O)N=Nc1c(O)[nH]c2ccc(Cl)cc12 | -66.4% (active) |
| COc1cc2c(cc1O)CC[C@@H]1[C@@H]2CC[C@]2(C)[C@@H](OCCN(C)C)CC[C@@H]12 | 75.3% (inactive) |
| C=C(C)C1CC(O)C2(C)CCCC3C2C1CC(C)C3(C)CC/C(C)=C/C(O)C1CCC(=O)c2c(OC)cc(OC)cc21 (stereo not given) | 48.5% (inactive) |
| COc1ccc(/C=C/C(=O)c2ccc(O)c(CN3CCN(c4cc5c(cc4F)c(=O)c(C(=O)O)cn5C4CC4)CC3)c2)cc1 | 32% (inactive) |
| O=C1c2cc3c(cc2-c2c1c1cc(F)c(F)cc1c(=O)n2CCCn1ccnc1)OCO3 | 3.03% (active) |
| CCC([N+](=O)[O-])S(=O)(=O)c1ccc(C)cc1 (stereo not given) | 80% (inactive) |
| O=C1c2cc3c(cc2-c2c1c1ccc(F)cc1c(=O)n2CCCNCCO)OCO3 | -7.53% (active) |
| O=C(Nc1cccc2[nH]c(C(F)(F)F)nc12)c1ccc(-n2cnnn2)cc1 | 95.4% (inactive) |
| CN1CCN(CCCOc2cccc3nc(Nc4ccc(Cl)c(F)c4)ccc23)CC1 | 56.2% (inactive) |
| CCCCN(CCCC)CCCn1c(-c2ccccc2)ccc1-c1ccccc1 | 59.8% (inactive) |
| COc1ccc(CN2c3ccccc3Sc3ccccc32)cc1O | 36.2% (inactive) |
| CCOC(=O)c1csc(NC(=O)COc2cccc(/C=C3\CSc4ccccc4C3=O)c2)n1 | 2.32% (active) |
| COc1cccc(C2=NN3C(C2)c2cc(Br)cc(OC)c2OC32CCN(Cc3ccccc3)CC2)c1 (stereo not given) | 90.3% (inactive) |
| N#C/C(=C\c1ccc(-c2ccc(Cl)c(Cl)c2)o1)c1nc(-c2ccco2)cs1 | 81.3% (inactive) |
| O=Nc1c(O)c(Cl)cc2ccccc12 | 76.5% (inactive) |
| O=C1/C(=C/c2cn(-c3ccccc3)nc2-c2ccccc2)SC(=S)N1CCc1ccccc1 | 85.2% (inactive) |
| N#CCCN=Nc1c(O)[nH]c2ccc(F)cc12 | 84.8% (inactive) |
| COc1ccc(-n2nc(C)c3c(Nc4ccc(NC(=O)Nc5c(Cl)cccc5Cl)cc4)ncnc32)cc1 | 57.9% (inactive) |

| Compound | growth |
| --- | --- |
| COc1nc2c(c(=O)n1C)CN(Cc1ccccc1)C=N2 | 98.1% (inactive) |
| CCOc1cc2c(cc1OCC)C(c1cc(OC)c(O)cc1Cl)NCC2 (stereo not given) | 115% (inactive) |
| NC(=O)c1cc(I)ccc1NC(=O)/C=C/c1ccccc1Cl | 13% (inactive) |
| COc1ccc2c(c1)O/C(=C\c1cccc(OCC(=O)Nc3nc4c(s3)CCCC4)c1)C2=O | -100% (active) |
| COc1ccc(Nc2nc(SC)nc(-c3cccc([N+](=O)[O-])c3)c2C#N)cc1 | 63% (inactive) |
| Nc1n[nH]c2ccc([C@@H]3Nc4cc5c(cc4[C@H]4C6CCC(C6)[C@@H]34)C(=O)NC5)cc12 (stereo not given in full) | 40.5% (inactive) |
| COc1cc(Nc2cc(C)nc(N3CCN(c4ccnc5cc(Cl)ccc45)CC3)n2)cc(OC)c1 | 10.8% (inactive) |
| CC1=CC(C)(C)Nc2ccc(Cc3ccc4c(c3)C(C)=CC(C)(C)N4)cc21 | 73.6% (inactive) |
| CCNc1ncnc2c1cnn2C1CCCO1 (stereo not given) | 101% (inactive) |
| c1csc(C2=NN3C(C2)c2ccccc2OC3c2ccncc2)c1 (stereo not given) | 78.2% (inactive) |
| O=[N+]([O-])c1cnc(N2CCN(CC3CC3)CC2)nc1N1CCN(CC2CC2)CC1 | 92.5% (inactive) |
| CCC(=O)c1ccc(Cl)s1 | 102% (inactive) |
| C=CC(=O)Nc1cccc(-c2nc(SC)nc(NCc3ccccc3)c2C#N)c1 | 40.5% (inactive) |
| COc1ccc(CCNc2nc3c(c(=O)n(Cc4ccc(Br)cc4)c(=O)n3C)n2C)cc1OC | 85.6% (inactive) |
| CCCCn1c(-c2ccc(C(=O)O/N=C(\N)c3ccc4ccccc4c3)cc2)nc(-c2ccccc2)c1-c1ccccc1 | 32.3% (inactive) |
| Nc1n[nH]c2ccc([C@@H]3Nc4ccc5cn[nH]c5c4[C@H]4C5CCC(C5)[C@@H]34)cc12 (stereo not given in full) | 33.2% (inactive) |
| COc1ccc(/C=C/c2nc(-c3n[nH]c(=O)n3-c3ccccc3)c3ccccc3n2)cc1 | 84% (inactive) |
| COc1cc2c(cc1O)CC[C@@H]1[C@@H]2CC[C@]2(C)[C@@H](NCCN(C)C)CC[C@@H]12 | -95.9% (active) |
| O=C(CN(C(=O)Cn1c(=O)n2nnnc2c2ccccc21)c1ccccc1C(F)(F)F)Nc1ccc(C(F)(F)F)cc1 | 99.2% (inactive) |
| FC(F)(F)c1ccc(-c2cn3nc(-c4c[nH]c5ccc(Br)cc45)sc3n2)cc1 | 61.4% (inactive) |
